Drawing on PubChem BioAssay, this text covers composite z-score and z-score for 6 molecules.

Assay [1] can be described thus: small molecules captured by biotinylated probe aFSTL3 – biochemical, small-molecule microarray, fluorescence 635/667, stem cell growth factor project, primary screen (AID 1064).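 Further: measures binding of the biotinylated anti-FSTL3 antibody to printed compounds.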 The settings on record: higher = more signal.
Assay [2] is described as follows: binders from COS7 lysate, DM2A8 probe, primary screen, torsin A project, cell lysate, small-molecule microarray, fluorescence 635/667 (AID 1065). The settings on record: higher = more signal, COS7 lysate expressing mutant human TOR1A.
The nature of assay [3]: small molecules captured by biotinylated probe aFGF2 – biochemical, small-molecule microarray, fluorescence 635/667, stem cell growth factor project, primary screen (AID 1067).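 Further: measures binding of biotinylated aFGF2 protein to printed compounds on slides; z-score merges feature fluorescence and signal-to-noise across triplicate slides.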 The settings on record: higher = more signal.
A short description of assay [4]: small molecules captured by biotinylated probe aFGF10 – biochemical, small-molecule microarray, fluorescence 635/667, stem cell growth factor project, primary screen (AID 1071).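 Further: score merges 667 nm spot intensity and signal to noise from triplicate slides.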 The following applies: higher = more signal.
For assay [5], the target named is Neurogenic locus notch homolog protein 2 (Homo sapiens) (UniProt Q04721). The assay can be described thus: small molecules binding Notch2 protein – biochemical, small-molecule microarray, 635 nm fluorescence, stem cell growth factors, primary screen (AID 1073). The following applies: higher = more signal.
For assay [6], the target named is Pro-neuregulin-1, membrane-bound isoform (Homo sapiens) (UniProt Q02297). Nature of the assay: small molecules binding neuregulin-1 protein – biochemical, small-molecule microarray, fluorescence 635/667, psychiatric disease protein project, primary screen (AID 1075).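 Further: score combines 667 nm spot fluorescence with signal to noise.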 The settings on record: NRG1 binding, 635 nm fluorescence, higher = more signal.
Assay [7] concerns Neuregulin-1 EGF-like domain. Nature of the assay: small molecules binding NRG1 EGF domain – biochemical, small-molecule microarray, 635 nm fluorescence, primary screen (AID 1081).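 Further: binding of the protein to compounds printed on small-molecule microarray slides.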 The following applies: higher = more signal.
A short description of assay [8]: FRG1 expression reporter modulators in myotubes – cell-based, C2C12 myotubes, firefly/Renilla luciferase, luminescence, FRG1 inhibition for FSHD, primary screen (AID 1084). The settings on record: FRG1 promoter luciferase, higher = more signal, called active from +8 up or from −8 down.
Assay [9] is described as follows: small molecules captured by biotinylated probe aFST – biochemical, small-molecule microarray, fluorescence 635/667, stem cell growth factor project, primary screen (AID 1086).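 Further: score merges 667 nm fluorescence with signal-to-noise of each printed compound spot.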 The following applies: higher = more signal.
Assay [10] in a line: binders of probe aHhip on microarray, primary screen, stem cell growth factor project, biochemical, small-molecule microarray, fluorescence 635/667 (AID 1087).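 Further: score merges spot fluorescence at 667nm with spot signal to noise ratio.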 The following applies: higher = more signal.
The test system of assay [11] is PRMT1 (protein arginine N-methyltransferase 1). The assay can be described thus: small molecules binding arginine methyltransferase PRMT1 – biochemical, small-molecule microarray, 635 nm fluorescence, primary screen (AID 1088).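 Further: binding of Prmt1 protein to compounds spotted on small-molecule microarray slides.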 The settings on record: higher = more signal.
Assay [12] in a line: growth effects on S. cerevisiae YJM789 – YJM789 clinical isolate, OD600, 24 h, basal, primary screen (AID 1089).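 Further: growth of clinical yeast isolate S. cerevisiae YJM 789 seeded 1000 cells per well; test concentration not given here.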 The settings on record: higher = more signal, called active from +8 up or from −8 down.
The nature of assay [13]: S. pombe growth modifiers, basal conditions – strain 972, OD600, 24 h, no modulator, primary screen (AID 1090).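 Further: basal condition with compound alone and no growth modifier present; test concentration not given here.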 The settings on record: S. pombe 972 growth, higher = more signal, called active from +8 up or from −8 down.
The nature of assay [14]: budding yeast growth modifiers under rapamycin – strain BY4716, OD600, 96 h, primary screen (AID 1091). Further: test concentration not given here. The following applies: S. cerevisiae BY4716 + rapamycin, higher = more signal, called active from +8 up or from −8 down.
Assay [15] concerns the target Torsin-1A-interacting protein 2 (Homo sapiens) (UniProt Q8NFQ8). Nature of the assay: small molecules binding lysate-expressed LULL1 – cell lysate, human LULL1 lysate, 635/667 nm fluorescence, primary screen (AID 1092).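 Further: score merges per-feature 667 nm fluorescence with signal-to-noise.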 The following applies: small-molecule microarray, hLULL1 lysate binding, 635 nm fluorescence; higher = more signal.
Assay [16] is described as follows: optical density change of DRC41 E. coli – strain DRC41, OD650, 24 h, E. coli filamentation project, primary screen (AID 1093).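 Further: MC1000 strain lacking acrAB efflux and sulA so SOS filamentation is blocked; test concentration not given here.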 The following applies: E. coli DRC41 growth, higher = more signal, called active from +8 up or from −8 down.
Assay [17] can be described thus: probe aLefty2 binding to arrayed compounds – biochemical, biotinylated probe, 635/667 nm fluorescence, primary screen (AID 1094).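 Further: score merges spot fluorescence near 667 nm with spot signal-to-noise ratio.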 The settings on record: small-molecule microarray, higher = more signal.
Assay [18] concerns Noggin (protein binding on small-molecule microarray). Nature of the assay: small molecules binding Noggin protein – biochemical, 635/667 nm fluorescence, primary screen (AID 1095).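 Further: score merges 667 nm feature fluorescence with signal to noise over triplicate slides.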 The settings on record: 635 nm fluorescence, higher = more signal.
Assay [19] concerns the target Neurogenic locus notch homolog protein 3 (Homo sapiens) (UniProt Q9UM47). Nature of the assay: small molecules binding NOTCH3 protein – biochemical, 635/667 nm fluorescence, primary screen (AID 1096). The following applies: small-molecule microarray, 635 nm fluorescence, higher = more signal.
Assay [20] is described as follows: probe aEGFR binding to arrayed compounds – biochemical, biotinylated probe, 635/667 nm fluorescence, primary screen (AID 1097).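 Further: probe is a biotinylated anti-EGFR antibody binding compounds printed on slides; score combines fluorescence near 667 nm and signal to noise of each spot.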 The settings on record: small-molecule microarray, higher = more signal.

Each structure is given as a SMILES string. Calls of active or inactive are those of the source.

Chain of Neurogenic locus notch homolog protein 2 (Homo sapiens) (Q04721 whole entry, looked up, canonical isoform): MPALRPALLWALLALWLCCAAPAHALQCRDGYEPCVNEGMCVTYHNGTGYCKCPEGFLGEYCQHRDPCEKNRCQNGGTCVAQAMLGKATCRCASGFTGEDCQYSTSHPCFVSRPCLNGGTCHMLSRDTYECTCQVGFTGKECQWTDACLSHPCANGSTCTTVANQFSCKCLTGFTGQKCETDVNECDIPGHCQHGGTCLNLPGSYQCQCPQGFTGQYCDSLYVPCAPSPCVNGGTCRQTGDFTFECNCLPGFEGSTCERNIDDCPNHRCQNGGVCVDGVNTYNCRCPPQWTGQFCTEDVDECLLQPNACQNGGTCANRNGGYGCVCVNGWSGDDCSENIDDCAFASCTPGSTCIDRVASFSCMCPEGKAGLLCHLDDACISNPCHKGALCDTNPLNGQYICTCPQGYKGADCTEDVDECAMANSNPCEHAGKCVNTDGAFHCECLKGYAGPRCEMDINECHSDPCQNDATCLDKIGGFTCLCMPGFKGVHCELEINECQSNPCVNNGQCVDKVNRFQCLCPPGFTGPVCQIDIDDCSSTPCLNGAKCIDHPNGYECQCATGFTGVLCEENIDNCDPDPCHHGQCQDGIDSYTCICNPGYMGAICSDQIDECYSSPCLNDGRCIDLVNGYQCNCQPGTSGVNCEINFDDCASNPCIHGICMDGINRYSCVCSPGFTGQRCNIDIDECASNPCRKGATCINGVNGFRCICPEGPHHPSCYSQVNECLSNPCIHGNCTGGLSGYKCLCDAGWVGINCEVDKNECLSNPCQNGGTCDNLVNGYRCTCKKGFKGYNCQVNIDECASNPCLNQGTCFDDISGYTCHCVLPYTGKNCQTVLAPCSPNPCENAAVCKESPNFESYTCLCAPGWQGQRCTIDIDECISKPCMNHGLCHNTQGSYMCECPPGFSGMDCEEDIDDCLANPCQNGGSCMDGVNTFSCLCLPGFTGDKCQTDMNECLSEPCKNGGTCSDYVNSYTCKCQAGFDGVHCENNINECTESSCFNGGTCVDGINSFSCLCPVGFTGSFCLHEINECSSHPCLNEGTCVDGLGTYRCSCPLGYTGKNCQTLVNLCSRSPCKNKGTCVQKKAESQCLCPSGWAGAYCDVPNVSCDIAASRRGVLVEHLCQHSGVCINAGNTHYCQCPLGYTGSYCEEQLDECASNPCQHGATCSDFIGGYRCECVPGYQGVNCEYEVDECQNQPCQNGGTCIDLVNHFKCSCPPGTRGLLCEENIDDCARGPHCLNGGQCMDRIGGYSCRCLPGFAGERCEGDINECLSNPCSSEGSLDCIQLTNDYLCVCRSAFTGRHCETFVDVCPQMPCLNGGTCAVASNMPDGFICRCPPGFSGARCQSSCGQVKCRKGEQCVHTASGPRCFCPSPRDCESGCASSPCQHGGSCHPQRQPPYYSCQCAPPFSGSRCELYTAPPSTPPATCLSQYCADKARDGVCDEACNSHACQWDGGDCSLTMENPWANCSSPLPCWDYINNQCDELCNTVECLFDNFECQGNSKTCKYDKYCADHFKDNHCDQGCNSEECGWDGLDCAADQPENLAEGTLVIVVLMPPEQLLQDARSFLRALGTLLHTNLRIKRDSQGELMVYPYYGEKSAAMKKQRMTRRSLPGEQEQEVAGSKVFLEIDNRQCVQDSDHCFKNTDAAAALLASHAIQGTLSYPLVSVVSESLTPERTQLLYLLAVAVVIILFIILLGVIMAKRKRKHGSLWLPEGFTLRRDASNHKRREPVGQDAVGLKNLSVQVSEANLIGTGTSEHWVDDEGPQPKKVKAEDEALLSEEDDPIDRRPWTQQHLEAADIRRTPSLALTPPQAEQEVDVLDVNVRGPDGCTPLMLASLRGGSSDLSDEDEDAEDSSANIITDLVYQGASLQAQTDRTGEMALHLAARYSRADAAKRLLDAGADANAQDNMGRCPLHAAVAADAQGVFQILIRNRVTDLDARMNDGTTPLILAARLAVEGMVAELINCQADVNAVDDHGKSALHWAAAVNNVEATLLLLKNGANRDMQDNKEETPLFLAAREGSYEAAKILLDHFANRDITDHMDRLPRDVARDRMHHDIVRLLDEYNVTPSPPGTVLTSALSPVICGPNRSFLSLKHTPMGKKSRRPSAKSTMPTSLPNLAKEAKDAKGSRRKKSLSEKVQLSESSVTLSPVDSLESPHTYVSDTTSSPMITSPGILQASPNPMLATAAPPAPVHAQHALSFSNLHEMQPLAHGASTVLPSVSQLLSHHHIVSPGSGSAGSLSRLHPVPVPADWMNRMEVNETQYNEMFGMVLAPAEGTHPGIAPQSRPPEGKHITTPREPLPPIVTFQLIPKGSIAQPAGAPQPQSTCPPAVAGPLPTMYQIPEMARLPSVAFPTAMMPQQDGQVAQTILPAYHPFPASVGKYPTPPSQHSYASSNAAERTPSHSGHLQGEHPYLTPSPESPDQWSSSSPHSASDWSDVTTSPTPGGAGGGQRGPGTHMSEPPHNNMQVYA
Chain of Pro-neuregulin-1, membrane-bound isoform (Homo sapiens) (Q02297 whole entry, looked up, the tested form may be a part, canonical isoform): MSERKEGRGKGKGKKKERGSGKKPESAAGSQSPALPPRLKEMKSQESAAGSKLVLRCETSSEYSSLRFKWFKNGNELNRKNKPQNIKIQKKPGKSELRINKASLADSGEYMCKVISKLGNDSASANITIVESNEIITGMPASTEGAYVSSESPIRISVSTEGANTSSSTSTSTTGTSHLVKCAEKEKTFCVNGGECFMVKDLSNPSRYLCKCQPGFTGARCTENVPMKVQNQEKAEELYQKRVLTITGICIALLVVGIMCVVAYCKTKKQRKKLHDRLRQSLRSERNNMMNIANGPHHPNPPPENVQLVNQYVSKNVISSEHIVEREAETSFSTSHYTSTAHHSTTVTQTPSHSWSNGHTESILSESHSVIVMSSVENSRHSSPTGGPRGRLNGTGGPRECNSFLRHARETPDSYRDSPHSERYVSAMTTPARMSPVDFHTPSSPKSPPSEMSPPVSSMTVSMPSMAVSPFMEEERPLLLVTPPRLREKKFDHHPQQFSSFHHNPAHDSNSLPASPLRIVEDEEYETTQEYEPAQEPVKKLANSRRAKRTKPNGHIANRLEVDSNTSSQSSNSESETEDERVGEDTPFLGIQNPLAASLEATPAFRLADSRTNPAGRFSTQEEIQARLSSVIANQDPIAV
Chain of Torsin-1A-interacting protein 2 (Homo sapiens) (Q8NFQ8 whole entry, looked up): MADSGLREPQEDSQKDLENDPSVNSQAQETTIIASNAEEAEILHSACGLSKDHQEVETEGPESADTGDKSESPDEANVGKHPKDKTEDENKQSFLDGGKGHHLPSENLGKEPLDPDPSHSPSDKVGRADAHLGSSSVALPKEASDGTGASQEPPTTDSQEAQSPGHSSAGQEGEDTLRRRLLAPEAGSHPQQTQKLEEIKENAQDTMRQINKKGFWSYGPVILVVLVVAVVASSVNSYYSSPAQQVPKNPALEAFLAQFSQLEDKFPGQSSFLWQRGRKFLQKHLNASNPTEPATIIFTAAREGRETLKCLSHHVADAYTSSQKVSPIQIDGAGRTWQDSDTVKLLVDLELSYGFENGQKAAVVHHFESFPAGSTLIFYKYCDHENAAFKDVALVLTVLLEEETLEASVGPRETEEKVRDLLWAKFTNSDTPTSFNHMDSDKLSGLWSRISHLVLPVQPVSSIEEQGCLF

On to `C=CC[C@]1(C(=O)NCCCOC)N=C(c2ccc(OCCCO)cc2)O[C@H]1c1ccccc1`, for which the composite z-score is 0.272 in assay [1]; -0.188 in assay [2]; 0.0823 in assay [3]; -0.179 in assay [4]; -0.664 in assay [5]; 1.87 in assay [6]. For the same molecule, the composite z-score was 1.33 in assay [7]; 1.04 in assay [9]; -0.0237 in [10]; 0.36 in assay [11]; 3.29 in [15]; 0.037 in [17]. Besides, the composite z-score is -0.0071 in [18], -0.0832 in [19] and -0.146 in [20]. Further, the z-score in assay [8] was 0.364 (inactive); in assay [12], -0.193 (inactive); in [13] it was -0.266 (inactive); in [14], -0.739 (inactive); in [16], 0.753 (inactive).
Turning to `CC(C)CNC(=O)[C@@]1(C)c2ccccc2C(=O)N(Cc2cc(F)cc(C(F)(F)F)c2)[C@H]1c1ccc(CO)cc1`, the composite z-score in [1] is -0.182; in [2], -0.188; in [3], -0.0422; in [4], 0.325; in assay [5] it was -0.102; in assay [6], 0.669. Besides, the composite z-score was 1.11 in [7]; 0.0289 in [9]; 0.0722 in assay [10]; 1.56 in assay [11]; 2.6 in assay [15]; -0.0172 in assay [17]. Also, the figures for the composite z-score in assay [18], in assay [19] and in assay [20] were 0.602, 0.616 and -0.165, respectively. The z-score in [8] is -1.48 (inactive); in assay [12], -1.08 (inactive); in [13], -0.428 (inactive); in assay [14] it was -0.629 (inactive); in [16], 0.149 (inactive).
Turning to `Cc1ccc(S(=O)(=O)N2[C@@H](c3ccccc3)C(C(=O)O)=CC[C@H]2c2ccc(C#N)cc2)cc1`, the composite z-score is 0.163 in assay [1]; -0.198 in [2]; 0.0624 in assay [3]; 1.07 in assay [4]; 1.39 in assay [5]; 1.72 in [6]. For the same molecule, the composite z-score is 0.808 in assay [7]; 0.538 in assay [9]; -0.265 in assay [10]; 1.21 in assay [11]; 3.39 in assay [15]; -0.003 in assay [17]. In addition, the composite z-score in [18] was -0.495; in assay [19] it was 0.721; in assay [20], -0.0238. In addition, the z-score in [8] is -3.73 (inactive); in [12] it was -0.143 (inactive); in assay [13], 0.612 (inactive); in assay [14], -0.371 (inactive); in [16] it was -1.5 (inactive).
Consider `COC(=O)[C@@]1(Cc2ccc(OC)cc2)[C@H]2c3cc(C(=O)N4CCCC4)n(CCc4ccc(OC)c(Br)c4)c3C[C@H]2CN1C(=O)c1ccccc1`, for which the composite z-score was 1.02 in assay [1]; -0.116 in assay [2]; 0.159 in assay [3]; 0.929 in assay [4]; 1.04 in assay [5]; 2.17 in assay [6]. The composite z-score in [7] was 1.44; in assay [9], 0.546; in assay [10], 0.21; in [11], -1.11; in assay [15], 3.27; in assay [17], 0.153. Moreover, the composite z-score is -0.802 in [18], -0.0445 in [19] and -0.0357 in assay [20]. For the same molecule, the z-score is 1.25 (inactive) in assay [8]; 0.0024 (inactive) in assay [12]; 0.111 (inactive) in [13]; -0.751 (inactive) in assay [14]; 0.615 (inactive) in [16].
Take `O=C(NCC(F)(F)F)[C@@H]1c2ccccc2C(=O)N(CC23CC4CC(CC(C4)C2)C3)[C@H]1c1ccc(CO)cc1`: the composite z-score is -0.473 in assay [1]; 0.371 in [2]; -0.0549 in assay [3]; 0.353 in assay [4]; 0.958 in [5]; 0.553 in assay [6]. The composite z-score is 1.21 in assay [7]; 0.195 in assay [9]; -0.0776 in assay [10]; 1.54 in assay [11]; 1.81 in [15]; -0.129 in assay [17]. Besides, the composite z-score in assay [18] is 1.14; in [19], 1.1; in assay [20] it was -0.0902. For the same molecule, the z-score is -3.95 (inactive) in assay [8]; -3.48 (inactive) in assay [12]; -1.94 (inactive) in assay [13]; -1.47 (inactive) in assay [14]; 1.37 (inactive) in assay [16].
For the molecule `CC(C)C[C@H]1NC(=O)[C@@]23C(=O)N[C@@H](Cc4ccccc4)C2[C@H](C)[C@@]2(C)O[C@H]2C3/C=C/C/C=C\CNC(=O)[C@@H]2CCCN2C1=O` (stereo not given in full), the composite z-score was -0.504 in assay [1]; -0.39 in assay [2]; -0.078 in assay [3]; 0.774 in assay [4]; 0.303 in assay [5]; 0.912 in assay [6]. Further, the composite z-score in assay [7] was 0.665; in assay [9], 0.52; in assay [10], -0.0645; in assay [11] it was 1.52; in assay [15], 1.58; in assay [17] it was -0.147. The composite z-score in assay [18] is 0.588; in assay [19] it was 0.696; in assay [20] it was -0.008. Moreover, the z-score in [8] is 0.31 (inactive); in [12], -0.397 (inactive); in [13], -1.08 (inactive); in assay [14] it was -0.579 (inactive); in assay [16] it was -1.14 (inactive).
